PP1 counter: PP1-alpha phosphatase inhibitors, primary screen, counter-screen for PP5 inhibitor project, biochemical, fluorescence, OMFP substrate, single point; purified PP1alpha; inhibition, % at 6.7 µM; 320,000 tested, 0.9% active; AID 2235, 2010;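 active = inhibition above the mean inhibition of all tested compounds plus 3 SD, computed separately for each screening campaign, cut at about 15% in these data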
Calb FLC: C. albicans growth inhibition with fluconazole, primary screen, CaCi-2 strain, Alamar Blue fluorescence. growth inhibition, % (test concentration not listed). C. albicans CaCi-2 (fluconazole-resistant clinical isolate) + fluconazole, 48 h. 300,000 tested, 0.57% active;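 active = growth inhibition above about 58% in most replicates, limit read from the data, passing the limit was not always enough; inconclusive = exactly half the replicates above a set limit; inactive = most replicates below a set limit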;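 note: all wells also contain fluconazole at 8 µg/ml as a sub-toxic cotreatment; 0% = median of DMSO wells and 100% = median of geldanamycin control wells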
ALR H2O2 inh: inhibitors of human ALR sulfhydryl oxidase, primary screen, biochemical, H2O2 detection, HRP-luminol luminescence, single point; purified ALR, DTT oxidation; AID 485317, 2010; FAD-linked sulfhydryl oxidase ALR (Homo sapiens), P55789; inhibition, % (test concentration not listed); 290,000 tested, 3.8% active;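 active = mean replicate inhibition above about 79%, with every replicate also reaching it, limit read from the data; inconclusive = only one of the two criteria met; inactive = mean below limit and not every replicate reaching it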
Target sequence (P55789 whole entry, looked up): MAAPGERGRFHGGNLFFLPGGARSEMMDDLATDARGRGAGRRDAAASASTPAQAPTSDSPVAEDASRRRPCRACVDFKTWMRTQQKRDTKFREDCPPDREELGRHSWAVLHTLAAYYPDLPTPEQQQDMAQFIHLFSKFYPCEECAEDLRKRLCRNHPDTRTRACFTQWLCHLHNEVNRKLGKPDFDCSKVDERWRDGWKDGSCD
CSC inhib: cancer stem cell viability inhibitors, primary screen, luminescence; cancer stem cell-like cells viability; inhibition, % at 7.5 µM; 300,000 tested, 1.1% active; AID 2717, 2010; in the data active = inhibition above about 75%; inconclusive = no clear call, values can overlap the other calls; tested in HMLE shEcad cells
PP5 inh: PP5 phosphatase inhibitors, primary screen, biochemical, fluorescence; Serine/threonine-protein phosphatase 5 (Homo sapiens), P53041; purified PP5c, OMFP substrate fluorescence; inhibition, % at 6.7 µM; 320,000 tested, 0.18% active; AID 1987, 2009;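 active = inhibition above the campaign's mean inhibition across all tested compounds plus 3 SD, cut at about 9.5% in these data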;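 note: 0% = DMSO only and 100% = 100 µM cantharidin control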
Active calls of the source: *; ? = inconclusive; nt = no result given. Only some compounds are listed: those with a hit (about 5.4% of all), similar ones and a draw of the others.

SMILES | PP1 counter | Calb FLC | ALR H2O2 inh | CSC inhib | PP5 inh
C=CCn1c(COc2ccccc2)nnc1SCC(=O)N/N=C/c1cc(Cl)ccc1O | -3 | -3 | -30 | 21 | 2
Oc1ccc(-c2nc3ccccc3s2)cc1 | 0 | 1 | 90* | 25 | -1
N#CC1=C(N2CCOCC2)/C(=C\c2ccccc2)CC1 | 1 | -2 | 93* | 15 | 5
c1ccc(-c2noc(C3CCCCC3)n2)nc1 | 1 | -2 | -5 | 9 | 1
O=C(c1cccc(NS(=O)(=O)c2ccc(F)c(F)c2)c1)N1CCN(C(c2ccccc2)c2ccccc2)CC1 | 7 | 10 | -3 | 68 | 2
COc1ccc(/C=N/NC(=O)c2nn(C)cc2Br)cc1CSCc1ccco1 | -2 | -22 | 98* | -2 | 2
COc1ccccc1NC(=O)c1nc(S(=O)(=O)Cc2ccccc2)ncc1Cl | 2 | -7 | 4 | -6 | 2
O=c1[nH]c([N+](=O)[O-])nn1C(c1ccccc1)c1ccccc1 | 1 | 3 | -15 | 3 | -1
CCOC(=O)c1cnc2ccc(C)cc2c1Nc1ccc(N2CCOCC2)cc1 | 1 | 96* | 98* | 0 | 2
O=C(N/N=C/c1ccc(O)cc1)c1ccncc1 | -2 | 5 | 99* | -11 | -2
O=C(N/N=C/c1ccc(O)cc1)c1nc(-c2ccccc2)n(-c2ccccc2)n1 | -4 | -1 | 98* | 1 | -1
S=C(Nc1ccccc1)N1CCN(C(=S)c2ccccc2)CC1 | -2 | 16 | -4 | -16 | -1
CN(C)c1ccc(CN(Cc2ccco2)C(=O)c2ccco2)cc1 | -4 | -31 | 99* | -1 | -1
COc1ccc(-c2sc3ccccc3c2C#Cc2cncn2C)cc1 | nt | nt | -3 | 138* | nt
CCN(CC)S(=O)(=O)c1ccc(C(=O)N2CCN=C2SCc2cccnc2)cc1 | -2 | -3 | 99* | nt | 1
C#CCOCCOCCOCCNc1nc(N2CCN(C(=O)[C@H](CCCCN)n3cc([C@@H](N)CO)nn3)CC2)nc(N2CCN(C(=O)[C@H](Cc3cc4ccccc4[nH]3)n3cc([C@@H](N)Cc4ccc(O)cc4)nn3)CC2)n1 | 7 | 9 | -3 | 6 | 3
Cc1oc(-c2ccccc2)cc1C(=O)NCc1ccncc1 | -2 | 3 | 29 | -4 | 2
COc1ccc2nc(C)cc(SCC(=O)N/N=C/c3ccccc3)c2c1 | -4 | 14 | 4 | 4 | 0
Cc1cccc(NC(=O)NNS(=O)(=O)c2ccc(F)cc2)c1 | -1 | -6 | nt | -3 | 2
Cc1sc2ncn(CC(=O)NCCN3CCOCC3)c(=O)c2c1S(=O)(=O)N1CCC(C)CC1 | -2 | -5 | -3 | 0 | -2
O=S(=O)(NCc1cccs1)c1ccccc1Cl | -4 | -5 | 2 | 4 | 0
Cc1ccc(OCC(=O)NCCNC(=O)c2cnccn2)cc1 | -2 | 9 | -3 | -24 | 2
CN1/C(=C/C(=O)c2cccs2)Sc2ccccc21 | -1 | 84* | 12 | -9 | -2
O=C(CCCn1c(SCC(=O)NC2CCCCC2)nc2ccccc2c1=O)NCC1CCCO1 (centres undefined) | 0 | -17 | -1 | -2 | 0
COc1ccccc1C(=O)NCCC(=O)N1CCCC(C(F)(F)F)C1 (centres undefined) | -2 | 2 | -4 | -1 | -1
SMILES | PP1 counter | Calb FLC | ALR H2O2 inh | CSC inhib | PP5 inh
Cc1ccc(OCCCCN(C)Cc2ccccc2)c(Br)c1 | 3 | -6 | -66 | 94* | 1
Cc1ccc2c(c1)N(CCCC(=O)NCCC1=CCCCC1)C(=O)CO2 | -2 | 1 | -3 | -8 | 0
Cn1c(=O)[nH]c(NCCc2ccc(O)cc2)c([N+](=O)[O-])c1=O | 0 | 8 | 81* | 3 | 2
CCCCn1c(=O)[nH]c(=O)c2c1nc(-c1ccc(C)c([N+](=O)[O-])c1)n2CC | 2 | 2 | 96* | -5 | 4
Cc1nc2cccc(C(=O)Oc3ccc([N+](=O)[O-])cc3)c2o1 | -3 | 4 | 97* | -4 | 0
CC(NC(=O)CC1CCCCC1)c1ccccc1 (centres undefined) | -9 | -4 | 5 | -11 | 6
O=C(O)/C=C/C(=O)c1c(-c2ccccc2)[nH]c2ccccc12 | 1 | -20 | 98* | -13 | -1

Bioassay records as filed in PubChem.
